Active and inactive are the calls of the source. Calls come from the whole dose curve; as a rule, active = well fitted inhibition curve with a large enough effect; inconclusive = small, poorly fitted or top-dose-only effect; inactive = no such curve, though single readings can be large or run the other way.
molecular target: Pyruvate kinase (Leishmania mexicana) (UniProt Q27686); test: qHTS Validation Assay for Inhibitors of Leishmania Mexicana Pyruvate Kinase (AID 945); details: purified L. mexicana pyruvate kinase, enzyme activity, E451W mutant enzyme; series mostly up to 57.5 µM
Sequence (Q27686 2-499 E452W): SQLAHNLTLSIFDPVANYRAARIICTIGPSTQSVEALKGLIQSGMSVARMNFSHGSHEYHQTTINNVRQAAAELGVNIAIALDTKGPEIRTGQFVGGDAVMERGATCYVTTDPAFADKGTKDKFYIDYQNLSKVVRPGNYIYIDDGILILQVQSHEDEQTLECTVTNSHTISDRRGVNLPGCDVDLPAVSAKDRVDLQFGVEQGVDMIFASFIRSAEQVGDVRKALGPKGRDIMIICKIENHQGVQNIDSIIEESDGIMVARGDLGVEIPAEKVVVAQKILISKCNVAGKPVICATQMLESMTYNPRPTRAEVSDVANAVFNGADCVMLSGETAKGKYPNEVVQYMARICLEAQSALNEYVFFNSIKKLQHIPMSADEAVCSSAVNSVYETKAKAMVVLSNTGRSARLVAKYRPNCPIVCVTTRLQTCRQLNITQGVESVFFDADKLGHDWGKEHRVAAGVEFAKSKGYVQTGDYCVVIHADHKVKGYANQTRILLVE
Description: NIH Molecular Libraries Screening Centers Network [MLSCN]
NIH Chemical Genomics Center [NCGC]
PI names: Malcom Walkinshaw, Hugh Morgan and Linda Gilmore
University of Edinburgh, Edinburgh, UK
Species of Leishmania are responsible for a wide spectrum of diseases throughout the tropics and subtropics, ranging from self-healing ulcers to highly disfiguring lesions and serious, often lethal visceral diseases, such as kala-azar. In Leishmania spp. it has been shown that both sugar uptake and gluconeogenesis are necessary to synthesize sufficient hexose-phosphate required for the production of glycoconjugates and the intracellular polysaccharide mannan which are essential for both replication and virulence of the parasites. Therefore, most of the enzymes participating in glycolysis and gluconeogenesis are expected to be essential (Naderer et al., 2006). The assay described here targets pyruvate kinase from Leishmania mexicania (LmPYK) that was obtained as a highly purified preparation from the University of Edinburgh (E451W mutant was provided). A 1536 well assay protocol was set up and validated by screening the LOPAC library in triplicate as an eight point concentration-titration series using the qHTS platform developed at the NCGC.
NCGC Assay Protocol Summary:
Three uL of substrate mix (final concentrations, 50 mM imidazole pH 7.2, 50 mM KCl, 7 mM MgCl2, 0.5 mM PEP, 0.1 mM ADP, 0.01% Tween 20, 0.05% BSA) was dispensed into white solid medium binding Greiner 1536 well plates. 23 nL of compound were delivered by a pin tool and 1 uL of enzyme mix (final concentration, 0.2 nM LmPYK, 50 mM imidazole pH 7.2, 0.05% BSA) was added. Plates were covered with stainless steel gasket-lined lids and incubated at room temperature for 1 hour. Two uL of detection and kinase stop mix (PKLight, Lonza) was added, and luminescence read by a ViewLux (Perkin Elmer) at 2 second exposure/plate using 2x binning. Controls on each plate were as follows: column 1, sixteen-point titration (1:2 dilutions) in duplicate the LmPK activator LOPAC-C8145 beginning at 57 uM final concentration; column 2, sixteen-point titration (1:2 dilutions) in duplicate activator LOPAC-S4063 beginning at 57 uM final concentration; column 3, column 4 DMSO only. Data were normalized to the neutral control (column 3).

Row | Compound | outcome
1 | NCC(CC(=O)O)c1ccc(Cl)cc1 (configuration not stated) | inactive
2 | NCC1(CC(=O)O)CCCCC1 | inactive
3 | O=c1[nH]c2ccccc2n1C1CCN(CCCC(c2ccc(F)cc2)c2ccc(F)cc2)CC1 | inactive
4 | O=c1[nH]c2ccccc2n1CCCN1CCC(n2c(=O)[nH]c3cc(Cl)ccc32)CC1 | inactive
5 | N[C@@H]1C[C@H]1c1ccccc1 | inactive
6 | Cc1ccc(S(=O)(=O)N[C@@H](CCCCN)C(=O)CCl)cc1 | inactive
7 | NN=C(N)N | inactive
8 | Fc1ccc(C(OCCN2CCN(CCCc3ccccc3)CC2)c2ccc(F)cc2)cc1 | inactive
9 | Cc1ncc(CNC(=O)N(CCCl)N=O)c(N)n1 | inactive
10 | Nc1ccncc1 | inactive
11 | CCCN1CCC[C@@H]2Cc3nc(N)ncc3C[C@H]21 | inactive
12 | CCCC(C)(COC(N)=O)COC(=O)NC(C)C (configuration not stated) | inactive
13 | N#CC(C#N)=Cc1ccc(O)c(O)c1 | inactive
14 | CCCN1CCC[C@@H]2Cc3[nH]ncc3C[C@H]21 | inactive
15 | CN1C[C@H](CNC(=O)OCc2ccccc2)C[C@@H]2c3cccc4c3c(cn4C)C[C@H]21 | inactive
16 | Cc1cccc(C)c1NC1=NCCCS1 | inactive
17 | COc1ccccc1N1CCNCC1 | inactive
18 | c1ccc(C2CC2)c(OCC2=NCCN2)c1 | inactive
19 | CNCC(O)c1ccc(O)cc1 (configuration not stated) | inactive
20 | CCn1cc(C(=O)O)c(=O)c2ccc(C)nc21 | inactive
21 | Clc1cccc(N2CCNCC2)c1 | inactive
22 | CC(=O)[C@H]1CC[C@H]2[C@@H]3CC[C@H]4C[C@H](O)CC[C@]4(C)[C@H]3C(=O)C[C@]12C | inactive
